The subject of assay [1] is Human papillomavirus type 1a protein E7 (residues 44-93). As to the kind of experiment: small molecules binding HPV E7 44-93 – biochemical, small-molecule microarray, residues 44-93, 635 nm fluorescence, primary screen (AID 1108).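 Further: E7 fragment applied at 1 µg/mL in TBST for 1 h at 4 C; score combines spot fluorescence with its signal to noise ratio.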 As to conditions: fluorescence 635 nm, higher = more signal.
Assay [2] in a line: hepatitis C replication reporter changes, two-sided – Huh7 cells, luciferase reporter, HCV replication inhibitor project, primary screen (AID 1109).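 Further: huh7 hepatoma cells harbouring a luciferase neomycin HCV replicon reporter; luciferase luminescence as measure of HCV replicon replication; test concentration not given here.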 As to conditions: Huh7 HCV replicon luciferase reporter, 48 h; higher = more signal. On the technique in general: In a reporter assay the amount or activity of a reporter protein is the signal.
The target in assay [3] is Left-right determination factor 2 (Homo sapiens) (UniProt O00292). As to the kind of experiment: small molecules binding LEFTY2 protein – biochemical, small-molecule microarray, 635 nm fluorescence scan, primary screen (AID 1110). To be noted: higher = more signal.
Left-right determination factor 2 (Homo sapiens), sequence (O00292 whole entry, looked up): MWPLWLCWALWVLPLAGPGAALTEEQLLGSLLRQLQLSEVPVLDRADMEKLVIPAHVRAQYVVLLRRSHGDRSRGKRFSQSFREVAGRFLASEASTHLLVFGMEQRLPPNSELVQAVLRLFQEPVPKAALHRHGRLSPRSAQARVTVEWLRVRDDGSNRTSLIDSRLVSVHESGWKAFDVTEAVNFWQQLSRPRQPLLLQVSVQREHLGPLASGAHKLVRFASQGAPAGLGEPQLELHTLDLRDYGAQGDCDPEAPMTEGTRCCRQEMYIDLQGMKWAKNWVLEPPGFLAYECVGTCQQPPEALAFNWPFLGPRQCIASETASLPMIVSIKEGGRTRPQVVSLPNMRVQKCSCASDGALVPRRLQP
The target of assay [4] is Calmodulin-1 (Homo sapiens) (UniProt P0DP23). As to the kind of experiment: small molecules binding calmodulin-1 with EGTA – biochemical, small-molecule microarray, Cy5-labelled CALM1, profiling panel (AID 1111).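 Further: labelled calmodulin applied in Tris saline Tween buffer holding calcium plus EGTA and DTT.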 As to conditions: Cy5-CALM1 binding fluorescence, higher = more signal.
For assay [5] the target is unchanged. As to the kind of experiment: small molecules binding Ca-loaded calmodulin-1 – biochemical, small-molecule microarray, Cy5-labelled CALM1, plus calcium, artefact control for SMM control-protein annotation, profiling panel (AID 1112).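 Further: score merges spot fluorescence with signal to noise from triplicate slides.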 To be noted: Cy5-CALM1 binding fluorescence, higher = more signal.
The nature of assay [6]: probe aWnt5a binding to arrayed compounds – biochemical, biotinylated probe, 635/667 nm fluorescence, primary screen (AID 1113).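 Further: score merges 667 nm fluorescence intensity with signal-to-noise per printed feature.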 To be noted: small-molecule microarray, higher = more signal.
A short description of assay [7]: probe aShh binding to arrayed compounds – biochemical, biotinylated probe, 635/667 nm fluorescence, primary screen (AID 1114).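 Further: probe is biotin-labelled aShh protein from a stem cell growth factor screen; measures binding of labelled protein to compounds printed on the slide; score merges feature fluorescence at 667 nm with signal-to-noise.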 To be noted: small-molecule microarray, higher = more signal.
The nature of assay [8]: probe aNog binding to arrayed compounds – biochemical, biotinylated probe, 635/667 nm fluorescence, primary screen (AID 1115).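 Further: probe is biotinylated aNog protein used at 0.15 µg/mL for 1 h at 4 C; z-score combines 667 nm fluorescence of each spot with its signal to noise.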 To be noted: small-molecule microarray, higher = more signal.
In assay [9] the target is Torsin-1A-interacting protein 1 (Homo sapiens) (UniProt Q5JTV8). As to the kind of experiment: compound microarray binding of lysate hLAP1 – cell lysate, small-molecule microarray, COS7 lysate, 635/667 nm fluorescence, primary screen (AID 1116). As to conditions: 635 nm fluorescence, higher = more signal.
Torsin-1A-interacting protein 1 (Homo sapiens), sequence (Q5JTV8 whole entry, looked up): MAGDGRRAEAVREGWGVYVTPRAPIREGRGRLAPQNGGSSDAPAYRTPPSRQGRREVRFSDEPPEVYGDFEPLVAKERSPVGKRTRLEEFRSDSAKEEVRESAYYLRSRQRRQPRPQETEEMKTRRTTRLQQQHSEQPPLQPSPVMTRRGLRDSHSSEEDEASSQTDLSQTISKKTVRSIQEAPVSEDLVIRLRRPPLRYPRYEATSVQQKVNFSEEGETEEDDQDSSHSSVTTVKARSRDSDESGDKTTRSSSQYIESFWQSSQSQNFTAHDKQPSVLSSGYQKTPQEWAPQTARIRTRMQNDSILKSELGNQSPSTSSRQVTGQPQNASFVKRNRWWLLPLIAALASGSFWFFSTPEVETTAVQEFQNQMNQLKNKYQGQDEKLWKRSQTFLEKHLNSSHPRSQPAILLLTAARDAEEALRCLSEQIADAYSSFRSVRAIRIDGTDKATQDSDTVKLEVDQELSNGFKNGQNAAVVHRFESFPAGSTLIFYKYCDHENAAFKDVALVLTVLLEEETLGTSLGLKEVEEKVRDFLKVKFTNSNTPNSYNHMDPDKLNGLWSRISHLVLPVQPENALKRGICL
Assay [10] deals with Alpha-bungarotoxin (Bungarus multicinctus) (UniProt P60615). Kind of assay: compounds binding labelled alpha-BTX control protein – biochemical, small-molecule microarray, Alexa647 label, 635/667 nm fluorescence, artefact control for SMM control protein annotation, profiling panel (AID 1117). To be noted: alpha-BTX-A647 binding fluorescence, higher = more signal.
Alpha-bungarotoxin (Bungarus multicinctus), sequence (P60615 whole entry, looked up): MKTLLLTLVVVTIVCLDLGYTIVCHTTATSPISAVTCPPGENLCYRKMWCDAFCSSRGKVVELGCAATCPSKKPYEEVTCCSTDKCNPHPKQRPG
Assay [11] deals with Albumin (Bos taurus) (UniProt P02769). Kind of assay: compounds binding labelled BSA control protein – biochemical, small-molecule microarray, Alexa647 label, 635/667 nm fluorescence, artefact control for SMM control protein annotation, profiling panel (AID 1118).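 Further: score merges 667 nm emission intensity and signal-to-noise per printed compound spot.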 To be noted: BSA-A647 binding, fluorescence 635 nm, higher = more signal.
Albumin (Bos taurus), sequence (P02769 whole entry, looked up): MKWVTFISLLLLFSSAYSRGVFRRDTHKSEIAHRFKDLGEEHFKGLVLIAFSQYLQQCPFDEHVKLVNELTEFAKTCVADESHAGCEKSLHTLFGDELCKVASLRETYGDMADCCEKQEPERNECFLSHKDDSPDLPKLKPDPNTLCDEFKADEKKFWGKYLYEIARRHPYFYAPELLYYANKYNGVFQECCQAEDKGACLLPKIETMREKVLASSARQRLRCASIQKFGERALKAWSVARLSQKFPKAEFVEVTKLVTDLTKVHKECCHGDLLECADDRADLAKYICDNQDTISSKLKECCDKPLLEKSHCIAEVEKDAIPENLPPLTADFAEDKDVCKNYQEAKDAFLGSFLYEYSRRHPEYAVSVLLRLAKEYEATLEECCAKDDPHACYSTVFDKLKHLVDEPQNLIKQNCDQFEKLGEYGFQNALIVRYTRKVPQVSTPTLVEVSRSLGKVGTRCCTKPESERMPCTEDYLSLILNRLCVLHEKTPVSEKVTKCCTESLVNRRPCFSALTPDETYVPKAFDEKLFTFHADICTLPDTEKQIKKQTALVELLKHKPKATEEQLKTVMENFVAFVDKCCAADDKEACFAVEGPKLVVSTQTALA
Assay [12] can be described thus: probe aXIP binding to arrayed compounds – biochemical, NeuroSMM set, 635/667 nm fluorescence, primary screen (AID 1119).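 Further: probe is the protein aXip251-270 applied at 1 µg/mL to compound-printed slides; binding of probe to printed compounds measured as 667 nm fluorescence plus signal to noise.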 As to conditions: small-molecule microarray, higher = more signal, called active from +8 up or from −8 down.
The nature of assay [13]: probe aNOTCH3 binding on compound microarray – biochemical, small-molecule microarray, 635/667 nm fluorescence, primary screen (AID 1120).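 Further: probe is a biotin-tagged antibody raised against NOTCH3 rather than NOTCH3 protein; score merges spot fluorescence near 667 nm with spot signal to noise.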 As to conditions: higher = more signal.
Assay [14] in a line: probe aNOTCH2 binding on compound microarray – biochemical, small-molecule microarray, 635/667 nm fluorescence, primary screen (AID 1121).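 Further: score merges feature fluorescence read at 667 nm with its signal to noise.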 To be noted: higher = more signal.
The target in assay [15] is Carbonic anhydrase 2 (Homo sapiens) (UniProt P00918). As to the kind of experiment: compounds binding carbonic anhydrase 2 – biochemical, small-molecule microarray, Alexa647-labelled CAII, profiling panel (AID 1122). To be noted: CAII-A647 binding fluorescence, higher = more signal.
A short description of assay [16]: COS7 lysate on small-molecule microarray, probe aHis, 635 nm (AID 1123).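 Further: z-score combines 667nm fluorescence intensity with signal-to-noise per printed compound spot.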 To be noted: COS7 cell lysate, fluorescence, higher = more signal.
Assay [17] in a line: probe aLAP1 signal on lysate-treated microarray – cell lysate, small-molecule microarray, COS7 lysate, primary screen (AID 1124).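 Further: lysate comes from COS7 cells expressing LAP1 and is applied at 0.3 µg/mL; score merges spot fluorescence near 667 nm with signal-to-noise over triplicate slides.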 As to conditions: probe aLAP1, fluorescence, higher = more signal.
Assay [18] deals with Sam68 (KHDRBS1). Kind of assay: compounds binding KHDRBS1 protein – biochemical, small-molecule microarray, 635 nm fluorescence, primary screen (AID 1125).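 Further: score merges 667 nm channel intensity with signal to noise over triplicate slides.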 To be noted: higher = more signal.
The test system of assay [19] is Chordin-like protein 2 (CHRDL2). As to the kind of experiment: compounds binding chordin-like 2 – biochemical, small-molecule microarray, 635 nm fluorescence, primary screen (AID 1126).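 Further: printed compound slides probed with Chrdl2 protein at 4 µg/mL for 1 h at 4 C; score merges 667 nm emission intensity with signal to noise over three replicate slides.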 As to conditions: fluorescence 635 nm, higher = more signal.
Assay [20] deals with Concanavalin-A (Canavalia ensiformis) (UniProt P02866). Kind of assay: compounds binding concanavalin A lectin – biochemical, small-molecule microarray, Alexa647 label, 635 nm, artefact control for SMM control protein annotation, primary screen (AID 1127).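 Further: z combines 667 nm emission intensity with signal-to-noise across three replicate slides.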 As to conditions: ConA-A647 binding fluorescence, higher = more signal.
Concanavalin-A (Canavalia ensiformis), sequence (P02866 whole entry, looked up): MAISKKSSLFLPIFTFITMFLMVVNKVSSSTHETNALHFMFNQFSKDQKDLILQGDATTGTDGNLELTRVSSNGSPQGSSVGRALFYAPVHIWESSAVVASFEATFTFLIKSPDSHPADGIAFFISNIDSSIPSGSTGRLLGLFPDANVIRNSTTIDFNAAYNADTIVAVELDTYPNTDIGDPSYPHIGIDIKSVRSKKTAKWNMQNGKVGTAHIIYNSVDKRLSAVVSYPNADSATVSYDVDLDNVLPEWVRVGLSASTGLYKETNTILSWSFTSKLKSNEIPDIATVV

In PubChem BioAssay one finds composite z-score, z-score and composite Z-score data, which are given here for eight molecules.

The source made the active and inactive calls.

`C#CCOC(=O)N[C@H](C=CCCCC)c1ccccc1`: the composite z-score in [1] is -0.0543; in assay [3], -0.0624; in assay [4] it was 0.44; in assay [5], 0.368; in [6], -0.0888; in assay [7], 0.413. The composite z-score in [8] was 1.52; in assay [9] it was 1.51; in assay [10] it was -0.194; in assay [11] it was 1.02; in assay [13], 0.0077; in assay [14] it was 0.0964. Besides, the composite z-score in assay [15] is 0.88; in [16], 3.67; in assay [17] it was 0.711; in assay [18], 0.199; in assay [19], -0.0017; in [20], 0.0429. In assay [2], this molecule showed a z-score of -0.498. Further, the composite Z-score in [12] is 0.33 (inactive).
As to `C=C(COC)/C(=C/C[C@@H](OC(=O)c1ccncc1)c1cccc(OCCO)c1)c1cc(C(=O)OC)ccc1OC`, the composite z-score in assay [1] is 0.755; in assay [3], 0.872; in assay [4], -0.134; in [5] it was -0.698; in [6], 0.115; in assay [7] it was 0.0048. Besides, the composite z-score in [8] is -0.483; in [9], 0.567; in [10], 0.243; in assay [11], -0.431; in assay [13], 0.0297; in [14], -0.147. The composite z-score in assay [15] was 0.646; in [16], -0.0596; in assay [17] it was 0.996; in assay [18], 1.24; in assay [19] it was 0.699; in assay [20], 0.206. The molecule also returned a z-score in [2] of -4.4. Moreover, the composite Z-score in [12] is 0.135 (inactive).
In the case of `CC(C)N1C(=O)c2ccccc2[C@](C)(C(=O)O)[C@@H]1c1ccc(CO)cc1`, the composite z-score in [1] is -0.113; in [3], -1.23; in [4], -0.198; in assay [5], 0.531; in assay [6], -0.143; in assay [7], 0.133. Further, the composite z-score is 0.338 in assay [8]; 0.274 in assay [9]; 0.468 in [10]; 0.401 in assay [11]; -0.103 in assay [13]; 0.16 in assay [14]. In addition, the composite z-score in assay [15] is 0.326; in [16], 0.119; in [17] it was 0.755; in assay [18], -0.769; in assay [19] it was -1.49; in [20], -0.0545. Also, the z-score in [2] was -0.169. For the same molecule, the composite Z-score in assay [12] was -0.158 (inactive).
`COc1ccccc1CN1C(=O)c2ccccc2[C@@H](C(=O)NCC(C)C)[C@@H]1c1ccc(CO)cc1`: the composite z-score was 1.05 in assay [1]; 0.13 in assay [3]; 0.139 in assay [4]; -0.0968 in [5]; -0.196 in assay [6]; -0.776 in assay [7]. For the same molecule, the composite z-score in assay [8] was -0.0069; in assay [9] it was 0.741; in assay [10], -0.544; in [11], -0.325; in assay [13], -0.236; in assay [14], -0.0226. Further, the composite z-score was 0.623 in assay [15]; 0.368 in assay [16]; 0.537 in assay [17]; -0.134 in assay [18]; 0.0987 in assay [19]; 0.358 in assay [20]. In assay [2], this molecule came in with a z-score of -0.541. For the same molecule, the composite Z-score in [12] was 0.0829 (inactive).
As to `COC(=O)c1c(CC[C@@H](CO)NC(=O)N[C@@H](C)Cn2cc(C3(O)CCCC3)nn2)oc(C(C)=O)c1C(=O)OC`, the composite z-score in assay [1] was 0.467; in [3], 0.0541; in [4] it was -0.186; in assay [5] it was -0.467; in [6], -0.0758; in assay [7], -0.0709. Further, the composite z-score in assay [8] is -0.368; in [9], 0.711; in assay [10] it was 0.282; in assay [11], 0.815; in assay [13], 0.276; in assay [14], -0.204. In addition, the composite z-score in assay [15] is 0.672; in assay [16], 2.66; in assay [17], 0.0377; in assay [18], 0.481; in assay [19], -0.425; in [20] it was 0.484. This molecule came in with a z-score in [2] of 0.884. Besides, in [12], the composite Z-score is 0.42 (inactive).
For the molecule `COc1ccc([Si](C)(C)[C@@H]2[C@@H](CCO)O[C@]3(C(=O)N(Cc4ccc(N5C(=O)c6ccccc6Oc6ccccc65)cc4)c4ccccc43)[C@H]2C)cc1`, the composite z-score was -0.0261 in [1]; -1.16 in assay [3]; 0.322 in [4]; 0.751 in assay [5]; -0.0643 in [6]; -0.138 in assay [7]. In addition, the composite z-score was -0.358 in assay [8]; -1.06 in [9]; 0.0794 in [10]; 0.0104 in [11]; -0.0984 in assay [13]; -0.106 in [14]. Besides, the composite z-score in assay [15] is -0.104; in assay [16], 0.232; in assay [17], -0.398; in [18], -0.345; in assay [19], -0.968; in [20], 0.187. The same molecule registered a z-score in assay [2] of -4.95. Besides, in assay [12], the composite Z-score is 0.441 (inactive).
Regarding `Cc1ccc(S[C@]2(C(=O)NCCN3CCOCC3)CC(=O)N(C3Cc4ccccc4C3)[C@@H]2c2ccc(CO)cc2)cc1`, the composite z-score in assay [1] was 1.36; in [3] it was -1.59; in assay [4] it was -0.482; in [5], -0.399; in [6], -0.0425; in assay [7], -0.181. Also, the composite z-score in [8] is 0.775; in assay [9], 0.143; in assay [10] it was 0.0451; in [11], 0.0022; in assay [13], -0.159; in assay [14] it was -0.0745. For the same molecule, the composite z-score in assay [15] is 0.66; in [16] it was 2.08; in [17], 0.0297; in [18], 0.151; in assay [19] it was -0.373; in assay [20], 0.152. Moreover, the z-score in assay [2] was -1.56. The composite Z-score in [12] is 0.39 (inactive).
For the molecule `Cc1ccc(S[C@]2(C(=O)O)CC(=O)N(C3CCCCC3)[C@@H]2c2ccc(CO)cc2)cc1`, the composite z-score was 0.755 in [1]; -0.442 in [3]; 0.381 in [4]; -1.39 in [5]; 0.0581 in assay [6]; 0.428 in [7]. Further, the composite z-score in assay [8] is 1.1; in [9], 0.578; in assay [10], 0.842; in assay [11], 0.242; in [13] it was -0.398; in assay [14], 0.0394. Further, the composite z-score was 0.714 in assay [15]; 1.29 in assay [16]; 0.975 in assay [17]; 1.31 in assay [18]; -0.134 in assay [19]; 1.16 in assay [20]. Moreover, in [2], the z-score is -1.2. Besides, the composite Z-score in assay [12] is 0.842 (inactive).
